VHR inh color = blocks the human dual specificity phosphatase VHR1. inhibition, % at 20 µM. AID 1992. 0.7% of 50,000 active. recombinant VHR phosphatase, colorimetric substrate read-out; in the data active = inhibition above about 60%
Target sequence (P51452 whole entry, looked up): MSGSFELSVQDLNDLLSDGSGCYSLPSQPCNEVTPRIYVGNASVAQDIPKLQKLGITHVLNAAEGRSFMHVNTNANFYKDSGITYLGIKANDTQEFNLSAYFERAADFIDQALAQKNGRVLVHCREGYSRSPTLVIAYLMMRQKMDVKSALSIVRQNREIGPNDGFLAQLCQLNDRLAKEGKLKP
Starred values were filed as active, the others as inactive. Many of the other results were omitted from the sample, so hits are more common in it than they were.

Screening O=C(NCC1(c2ccccc2)CCCC1)c1ccccc1Cl returned VHR inh color -11.
Screening N#Cc1c(N)sc2c1CCN(Cc1ccccc1)C2 returned VHR inh color 102*.
NC(=O)N/N=C(/c1ccc2c(c1)OCCO2)C1CC1 was read as VHR inh color -17.
Screening NC(=O)c1c(N)sc2c1CCCCCCCCCC2 returned VHR inh color 100*.
`CCC(C)OC(=O)c1cccc(-c2ccc(OC(C)=O)cc2)c1` (configuration not stated) gave VHR inh color -7.
Screening COc1cc(C(=O)O)c(-n2c(C)ccc2C)cc1OC returned VHR inh color 12.
Screening O=C(Nc1cccc(Cl)c1)c1cccc(NC(=O)c2ccco2)c1 returned VHR inh color -17.
For COc1ccc(N2C(=O)/C(=C/c3ccc(-c4ccc(C(=O)O)cc4)o3)C(=O)NC2=S)cc1 the results were VHR inh color 32.
`CCc1ccc(N2C(=O)NC(=O)/C(=C/C=C/c3ccco3)C2=O)cc1` gave VHR inh color 2.
`CC1=C(C(=O)OCc2ccccc2)C(c2ccc(F)c(Br)c2)CC(=O)N1` (configuration not stated) gave VHR inh color 5.
For COc1ccc(C)cc1NC(=O)c1ccccc1[N+](=O)[O-] the results were VHR inh color 4.
Cc1c(Cl)cccc1N=C1NC(=O)/C(=C/c2ccc(-c3ccccc3C(=O)O)o2)S1 was read as VHR inh color 86*.
For Nc1nonc1C(=O)N/N=C/c1cc(Cl)cc(Cl)c1O the results were VHR inh color -11.
`CC(=O)Nc1ccc(NC(=S)Nc2ccccc2)cc1` gave VHR inh color 7.
Cc1ccc(S(=O)(=O)N2CCN(C(=O)c3cccnc3)CC2)cc1 was read as VHR inh color 10.
For Cc1nc(NC(=O)c2ccccc2)sc1-c1csc(Nc2cccc(C(=O)O)c2)n1 the results were VHR inh color -8.
For Cc1ccc(N2NC(=O)/C(=C\c3ccco3)C2=O)cc1C the results were VHR inh color -13.
Screening CC1(C)c2ssc(=S)c2-c2ccccc2N1C(=O)CN1CCCCC1 returned VHR inh color 98*.
For O=[N+]([O-])c1ccc(C2Nc3ccc([N+](=O)[O-])cc3C3C=CCC32)cc1 (configuration not stated) the results were VHR inh color -18.
`O=C1NC(=S)S/C1=C\c1ccc(N2CCCCC2)c([N+](=O)[O-])c1` gave VHR inh color -37.
Screening CCC1=NN2C(=N)/C(=C/c3ccc(-c4ccccc4[N+](=O)[O-])o3)C(=O)N=C2S1 returned VHR inh color -3.
`CCOc1cccc(C2CC(=O)Nc3c2cc(Br)c2ccccc32)c1` (configuration not stated) gave VHR inh color -3.
`Nc1nc(SCc2ccc(Cl)cc2)nc2sc3c(c12)CCN(Cc1ccccc1)C3` gave VHR inh color 4.
Screening COc1ccc(NC(=O)c2cnccn2)cc1 returned VHR inh color -13.
`O=C1C(=O)c2ccccc2C(Cl)=C1Cl` gave VHR inh color -7.
Screening O=C(O)c1ccc(NC(=O)c2ccccc2NC(=O)c2cccs2)cc1 returned VHR inh color 7.
`O=C(N/N=C/c1c[nH]c2ccccc12)c1ccccc1[N+](=O)[O-]` gave VHR inh color -8.
`Cc1ccc(/C=C2\SC(=S)N(CC(C)C)C2=O)o1` gave VHR inh color 87*.
Screening COc1ccccc1-n1cnc2cc(NC(=O)c3ccc(C)cc3)ccc21 returned VHR inh color -15.
CCNC(=O)C(=O)Nc1cc(Cl)ccc1C was read as VHR inh color -16.
Screening CCOc1cc(/C=C2\SC(N3CCCCCC3)=NC2=O)ccc1O returned VHR inh color 3.
For COc1ccc(C(NC=O)c2ccc(OC)cc2)cc1 the results were VHR inh color 0.
Cc1cccc(NC(=O)C2CC2(c2ccccc2)c2ccccc2)c1C (configuration not stated) was read as VHR inh color 5.
CCCC1=NN2C(=N)/C(=C/c3ccc4c(c3)OCO4)C(=O)N=C2S1 was read as VHR inh color 105*.
COc1ccc2c(c1)N(C(=O)CN1C(=O)c3ccccc3C1=O)C(C)(C)c1ssc(=S)c1-2 was read as VHR inh color -14.
For O=[N+]([O-])c1ccc(Cl)cc1NCCNS(=O)(=O)c1ccc2ccccc2c1 the results were VHR inh color -25.
Screening CCCN(CCC)C(=O)c1cnn(-c2ccccc2)c1NC(=O)c1cccc(F)c1 returned VHR inh color 19.
Screening CC1=C(C(=O)OC(C)C)C(c2ccc(F)c(Br)c2)CC(=O)N1 (configuration not stated) returned VHR inh color 118*.
For Cc1ccc(Sc2ccc(/C=C3/SC(=S)N(C)C3=O)o2)cc1 the results were VHR inh color -10.
For O=C(COc1cccc(Cl)c1)Nc1ccc(OCc2ccccc2)cc1 the results were VHR inh color -19.
`O=C1NC(=O)N(c2ccccc2)C(=O)/C1=C/c1ccc(-c2ccccc2C(=O)O)o1` gave VHR inh color 8.
CC(C)C1=NN2C(=N)/C(=C/c3ccc(-c4cccc([N+](=O)[O-])c4)o3)C(=O)N=C2S1 was read as VHR inh color 16.
For O=C1CC(c2ccc(Cl)cc2)CC2=C1C(c1ccc3c(c1)OCO3)Nc1ccccc1N2 (configuration not stated) the results were VHR inh color -20.
Cn1c(=O)c2c(nc(N/N=C/c3ccccc3Cl)n2Cc2ccccc2)n(C)c1=O was read as VHR inh color -8.
Cc1ccccc1/C=N/N1CCN(Cc2ccccc2Cl)CC1 was read as VHR inh color -5.
`COC(=O)c1cc(C(=O)Nc2nc3ccccc3s2)cc([N+](=O)[O-])c1` gave VHR inh color 9.
`CCCOC(=O)c1ccc(NC(=O)COc2ccc(OC)cc2)cc1` gave VHR inh color -14.
Screening CCC(C)C(NC(=S)Nc1ccccc1)C(=O)O (configuration not stated) returned VHR inh color 98*.
Screening CC1(C)CC(=O)C2=C(C1)Nc1sc(C#N)c(N)c1C2c1ccccc1 (configuration not stated) returned VHR inh color -6.
Cc1ccc(C2Nc3ccc(C(=O)c4ccccc4)cc3NC3=C2C(=O)CCC3)o1 (configuration not stated) was read as VHR inh color 101*.
For COc1cc(C2CC(=O)Nc3c2ccc2ccccc32)cc(Br)c1OC (configuration not stated) the results were VHR inh color 103*.
For CCOC(=O)c1sc(NC(=O)c2ccc(C)c([N+](=O)[O-])c2)c(C(=O)OCC)c1C the results were VHR inh color -19.
CCC1=NN2C(=N)/C(=C/c3ccc(OCCOc4cccc(OC)c4)c(OC)c3)C(=O)N=C2S1 was read as VHR inh color -11.
`Oc1ccc(C2Nc3ccc4ccccc4c3C3C=CCC32)cc1` (configuration not stated) gave VHR inh color 76*.
For Cc1cc(/C=C2/NC(=S)NC2=O)c(C)n1-c1ccc(Br)cc1 the results were VHR inh color -24.
`Cc1ccc(C(=O)O)cc1NC(=O)C1CC=CCC1C(=O)O` (configuration not stated) gave VHR inh color 17.
`Cc1cc(/C=N\Nc2ccc([N+](=O)[O-])cn2)c(C)n1-c1ccc(O)cc1` gave VHR inh color 85*.

Source: PubChem BioAssay (Sanford-Burnham Center for Chemical Genomics)
